# The full data set covers some 7,900 targets. This sample favours those with a hit. About 0.6% of all pairs of compound and target were hits. A number with no mark means an inactive call.
# Legend:
# Assay in all cases: log2 fold change, soluble protein after heating vs DMSO (PISA); higher = thermal stabilisation; K562 cells, 10 uM, 30 min; active = over 0.2 and 3.5 SD of the protein, either way, in both replicates (recomputed)
# saracatinib = compound: CN1CCN(CCOc2cc(OC3CCOCC3)c3c(Nc4c(Cl)ccc5c4OCO5)ncnc3c2)CC1 [saracatinib]
# Method in brief: (§1)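 K562 cells at 2×10^6 cells/mL were treated with 10 μM compound for 30 min. Aliquots were heated for 3 min across 48°C-58°C, pooled, and extracted in PBS with 0.5% NP-40 at 4°C; soluble protein was the supernatant after 21,000xg for 90 min. Soluble protein was quantified by TMTpro 16plex LC-MS/MS with channel sums equalised, and reported as log2 fold change in thermal stability against DMSO controls, with values from duplicates.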
# sotrastaurin = compound: CN1CCN(c2nc(C3=C(c4c[nH]c5ccccc45)C(=O)NC3=O)c3ccccc3n2)CC1 [sotrastaurin]
# Method in brief: as §1
# alvocidib = compound: CN1CC[C@H](c2c(O)cc(O)c3c(=O)cc(-c4ccccc4Cl)oc23)[C@H](O)C1 [alvocidib]
# Method in brief: as §1
# Tubastatin A = compound: CN1CCc2c(c3ccccc3n2Cc2ccc(C(=O)NO)cc2)C1 [Tubastatin A]
# Method in brief: as §1
# [1] = compound: CNC(=O)C1=CC=CC=C1NC2=NC(=NC=C2Cl)NC3=C(C=C(C=C3)N4CCOCC4)OC
# Method in brief: as §1
# defactinib = compound: CNC(=O)c1ccc(Nc2ncc(C(F)(F)F)c(NCc3nccnc3N(C)S(C)(=O)=O)n2)cc1 [defactinib]
# Method in brief: as §1
# rucaparib = compound: CNCc1ccc(-c2[nH]c3cc(F)cc4c3c2CCNC4=O)cc1 [rucaparib]
# Method in brief: as §1
# [2] = compound: CNc1nc(-c2ccc3c(N)n[nH]c3c2)cc(N2C[C@@H](C(=O)NC3CCCCC3)CC[C@H]2C)n1
# Method in brief: as §1
# encorafenib = compound: COC(=O)N[C@@H](C)CNc1nccc(-c2cn(C(C)C)nc2-c2cc(Cl)cc(NS(C)(=O)=O)c2F)n1 [encorafenib]
# Method in brief: as §1
# [3] = compound: COC(=O)[C@H](CCSC)NC(=O)C1=C(C=C(C=C1)NC[C@H](CS)N)C2=CC=CC=C2
# Method in brief: as §1
# [4] = compound: COC1=CC=C(C=C1)CN2C=CC3=C2C=C(C=C3)C(=O)NO
# Method in brief: as §1
# filanesib = compound: CON(C)C(=O)N1N=C(c2cc(F)ccc2F)S[C@@]1(CCCN)c1ccccc1 [filanesib]
# Method in brief: as §1
# zotarolimus = compound: CO[C@H]1C[C@@H]2CC[C@@H](C)[C@@](O)(O2)C(=O)C(=O)N2CCCC[C@H]2C(=O)O[C@H]([C@H](C)C[C@@H]2CC[C@H](n3cnnn3)[C@H](OC)C2)CC(=O)[C@H](C)/C=C(\C)[C@@H](O)[C@@H](OC)C(=O)[C@H](C)C[C@H](C)/C=C/C=C/C=C/1C [zotarolimus]
# Method in brief: as §1
# idasanutlin = compound: COc1cc(C(=O)O)ccc1NC(=O)[C@@H]1N[C@@H](CC(C)(C)C)[C@](C#N)(c2ccc(Cl)cc2F)[C@H]1c1cccc(Cl)c1F [idasanutlin]
# Method in brief: as §1
# alisertib = compound: COc1cc(Nc2ncc3c(n2)-c2ccc(Cl)cc2C(c2c(F)cccc2OC)=NC3)ccc1C(=O)O [alisertib]
# Method in brief: as §1
# [5] = compound: COc1cc2nc(-c3cc(F)ccc3O)nc(N[C@@H]3CNC[C@H]3C(C)(C)O)c2cc1OC
# Method in brief: as §1
# gefitinib = compound: COc1cc2ncnc(Nc3ccc(F)c(Cl)c3)c2cc1OCCCN1CCOCC1 [gefitinib]
# Method in brief: as §1
# [6] = compound: COc1cccc2cc(-c3nc([C@H]4CC[C@H](C(=O)O)CC4)n4ncnc(N)c34)[nH]c12
# Method in brief: as §1
# lapatinib = compound: CS(=O)(=O)CCNCc1ccc(-c2ccc3ncnc(Nc4ccc(OCc5cccc(F)c5)c(Cl)c4)c3c2)o1 [lapatinib]
# Method in brief: as §1
# pictilisib = compound: CS(=O)(=O)N1CCN(Cc2cc3nc(-c4cccc5[nH]ncc45)nc(N4CCOCC4)c3s2)CC1 [pictilisib]
# Method in brief: as §1
# Sequence of UniProt Q13362 (Q13362 whole entry, looked up): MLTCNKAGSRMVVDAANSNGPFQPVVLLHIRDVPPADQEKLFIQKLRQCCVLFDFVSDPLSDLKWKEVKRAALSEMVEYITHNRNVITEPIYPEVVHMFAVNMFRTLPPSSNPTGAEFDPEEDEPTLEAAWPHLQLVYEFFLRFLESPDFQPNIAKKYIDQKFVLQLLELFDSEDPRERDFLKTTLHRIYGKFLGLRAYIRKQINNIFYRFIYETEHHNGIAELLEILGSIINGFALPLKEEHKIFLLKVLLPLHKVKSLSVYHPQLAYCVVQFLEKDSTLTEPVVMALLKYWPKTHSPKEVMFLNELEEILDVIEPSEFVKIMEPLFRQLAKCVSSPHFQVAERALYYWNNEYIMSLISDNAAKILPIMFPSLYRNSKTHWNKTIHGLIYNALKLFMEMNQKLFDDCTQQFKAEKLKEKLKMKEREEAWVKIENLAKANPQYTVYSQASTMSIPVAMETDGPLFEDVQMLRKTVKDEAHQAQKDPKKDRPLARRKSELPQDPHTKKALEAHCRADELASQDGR
# Sequence of UniProt O60925 (O60925 whole entry, looked up): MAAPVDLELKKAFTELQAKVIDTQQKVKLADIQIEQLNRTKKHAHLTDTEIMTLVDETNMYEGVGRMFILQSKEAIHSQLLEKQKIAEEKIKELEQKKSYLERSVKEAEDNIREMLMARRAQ
# Sequence of UniProt Q9UBV8 (Q9UBV8 whole entry, looked up): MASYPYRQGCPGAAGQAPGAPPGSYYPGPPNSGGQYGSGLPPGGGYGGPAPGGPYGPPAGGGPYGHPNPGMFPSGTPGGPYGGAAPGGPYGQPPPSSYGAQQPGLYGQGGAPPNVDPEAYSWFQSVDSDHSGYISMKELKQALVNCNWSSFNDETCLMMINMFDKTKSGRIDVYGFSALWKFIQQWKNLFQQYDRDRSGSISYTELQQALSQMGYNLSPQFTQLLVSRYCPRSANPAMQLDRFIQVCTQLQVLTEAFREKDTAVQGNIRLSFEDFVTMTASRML
# Sequence of UniProt O00625 (O00625 whole entry, looked up): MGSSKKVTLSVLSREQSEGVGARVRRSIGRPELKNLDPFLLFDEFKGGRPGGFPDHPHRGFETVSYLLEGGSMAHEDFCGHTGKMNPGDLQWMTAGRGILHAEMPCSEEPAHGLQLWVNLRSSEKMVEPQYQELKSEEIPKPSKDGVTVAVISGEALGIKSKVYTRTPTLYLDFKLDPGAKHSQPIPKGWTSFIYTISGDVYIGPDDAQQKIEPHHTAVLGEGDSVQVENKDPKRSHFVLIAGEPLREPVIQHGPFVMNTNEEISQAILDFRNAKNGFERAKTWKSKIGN
# Sequence of UniProt Q15008 (Q15008 whole entry, looked up): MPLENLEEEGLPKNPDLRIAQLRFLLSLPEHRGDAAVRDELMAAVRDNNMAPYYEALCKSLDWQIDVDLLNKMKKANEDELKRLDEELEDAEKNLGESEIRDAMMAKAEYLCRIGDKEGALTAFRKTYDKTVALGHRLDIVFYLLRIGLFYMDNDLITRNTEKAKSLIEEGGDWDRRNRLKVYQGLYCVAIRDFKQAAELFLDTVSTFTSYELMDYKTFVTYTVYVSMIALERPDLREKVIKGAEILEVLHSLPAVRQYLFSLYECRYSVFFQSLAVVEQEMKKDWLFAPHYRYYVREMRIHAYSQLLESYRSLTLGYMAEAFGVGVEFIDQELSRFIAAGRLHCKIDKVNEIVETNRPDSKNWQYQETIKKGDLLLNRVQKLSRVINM
# Sequence of UniProt Q08752 (Q08752 whole entry, looked up): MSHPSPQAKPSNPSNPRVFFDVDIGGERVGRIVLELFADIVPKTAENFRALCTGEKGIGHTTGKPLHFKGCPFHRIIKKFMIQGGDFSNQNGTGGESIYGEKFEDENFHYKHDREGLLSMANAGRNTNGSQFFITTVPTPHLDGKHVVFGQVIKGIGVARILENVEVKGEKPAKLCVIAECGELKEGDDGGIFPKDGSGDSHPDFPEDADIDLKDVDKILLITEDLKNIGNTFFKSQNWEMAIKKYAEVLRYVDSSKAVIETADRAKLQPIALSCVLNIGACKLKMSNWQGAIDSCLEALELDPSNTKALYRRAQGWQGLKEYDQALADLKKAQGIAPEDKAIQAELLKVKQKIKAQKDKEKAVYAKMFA
# Sequence of UniProt Q6WKZ4 (Q6WKZ4 whole entry, looked up): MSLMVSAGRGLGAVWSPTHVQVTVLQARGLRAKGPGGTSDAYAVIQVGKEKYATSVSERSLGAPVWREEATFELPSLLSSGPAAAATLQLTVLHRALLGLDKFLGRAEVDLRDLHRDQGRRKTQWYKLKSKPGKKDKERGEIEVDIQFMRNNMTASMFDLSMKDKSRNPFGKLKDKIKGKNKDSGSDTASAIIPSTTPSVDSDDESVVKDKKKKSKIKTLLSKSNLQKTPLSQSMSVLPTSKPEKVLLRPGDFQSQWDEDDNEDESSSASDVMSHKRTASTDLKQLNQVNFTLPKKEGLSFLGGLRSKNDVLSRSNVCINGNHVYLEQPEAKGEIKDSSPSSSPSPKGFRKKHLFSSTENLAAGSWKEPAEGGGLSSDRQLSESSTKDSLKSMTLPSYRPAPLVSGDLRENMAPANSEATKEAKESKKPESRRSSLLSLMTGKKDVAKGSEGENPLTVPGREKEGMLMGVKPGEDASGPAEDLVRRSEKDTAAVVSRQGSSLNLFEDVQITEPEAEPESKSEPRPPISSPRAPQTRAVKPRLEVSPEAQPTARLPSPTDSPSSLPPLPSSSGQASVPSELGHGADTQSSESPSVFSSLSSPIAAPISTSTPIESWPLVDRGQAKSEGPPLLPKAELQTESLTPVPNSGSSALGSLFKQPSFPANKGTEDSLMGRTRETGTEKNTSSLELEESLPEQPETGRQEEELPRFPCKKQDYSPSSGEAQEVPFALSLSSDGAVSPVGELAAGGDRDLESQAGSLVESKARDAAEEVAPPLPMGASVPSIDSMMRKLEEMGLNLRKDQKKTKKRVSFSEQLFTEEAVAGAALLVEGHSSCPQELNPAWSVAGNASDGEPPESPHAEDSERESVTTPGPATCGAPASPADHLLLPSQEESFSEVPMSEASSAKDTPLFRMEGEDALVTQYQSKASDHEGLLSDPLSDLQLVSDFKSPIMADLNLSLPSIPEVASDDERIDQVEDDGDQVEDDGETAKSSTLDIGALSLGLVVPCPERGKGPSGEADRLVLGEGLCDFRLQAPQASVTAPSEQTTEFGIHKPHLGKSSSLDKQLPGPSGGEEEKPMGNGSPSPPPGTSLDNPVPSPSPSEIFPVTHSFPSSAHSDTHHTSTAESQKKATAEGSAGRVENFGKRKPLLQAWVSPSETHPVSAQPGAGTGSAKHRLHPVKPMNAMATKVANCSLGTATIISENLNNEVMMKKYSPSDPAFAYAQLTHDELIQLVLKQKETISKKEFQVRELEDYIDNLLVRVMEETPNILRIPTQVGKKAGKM
# Sequence of UniProt Q8IZL8 (Q8IZL8 whole entry, looked up): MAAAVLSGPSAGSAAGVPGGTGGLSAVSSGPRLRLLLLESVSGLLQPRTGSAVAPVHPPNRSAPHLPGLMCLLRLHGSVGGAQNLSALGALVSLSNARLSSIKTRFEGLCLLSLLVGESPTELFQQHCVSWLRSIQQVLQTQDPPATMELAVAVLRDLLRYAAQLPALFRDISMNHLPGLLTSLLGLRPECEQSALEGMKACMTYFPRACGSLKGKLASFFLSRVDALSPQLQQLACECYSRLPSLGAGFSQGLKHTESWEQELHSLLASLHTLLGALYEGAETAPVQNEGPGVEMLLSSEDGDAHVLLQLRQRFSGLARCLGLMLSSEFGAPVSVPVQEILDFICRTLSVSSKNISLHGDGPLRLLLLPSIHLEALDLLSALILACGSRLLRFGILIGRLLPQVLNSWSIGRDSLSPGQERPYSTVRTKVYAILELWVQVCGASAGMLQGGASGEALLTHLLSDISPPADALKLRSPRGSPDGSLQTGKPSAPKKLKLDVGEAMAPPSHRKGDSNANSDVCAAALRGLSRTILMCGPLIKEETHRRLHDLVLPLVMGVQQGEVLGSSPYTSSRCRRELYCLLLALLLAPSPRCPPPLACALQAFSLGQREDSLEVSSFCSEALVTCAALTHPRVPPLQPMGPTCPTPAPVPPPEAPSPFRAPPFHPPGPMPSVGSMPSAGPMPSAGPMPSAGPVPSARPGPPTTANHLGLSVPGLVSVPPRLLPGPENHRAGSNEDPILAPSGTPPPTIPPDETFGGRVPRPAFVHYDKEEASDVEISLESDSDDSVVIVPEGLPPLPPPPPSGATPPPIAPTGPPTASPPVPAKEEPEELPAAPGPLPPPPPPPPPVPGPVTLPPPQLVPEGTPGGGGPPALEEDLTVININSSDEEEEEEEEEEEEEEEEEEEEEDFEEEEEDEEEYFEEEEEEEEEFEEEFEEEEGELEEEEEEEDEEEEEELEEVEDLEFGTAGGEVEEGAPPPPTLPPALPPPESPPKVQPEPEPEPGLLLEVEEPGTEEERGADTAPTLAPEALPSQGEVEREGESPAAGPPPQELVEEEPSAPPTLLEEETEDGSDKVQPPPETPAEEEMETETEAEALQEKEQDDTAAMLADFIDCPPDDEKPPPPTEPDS
# Sequence of UniProt Q13356 (Q13356 whole entry, looked up): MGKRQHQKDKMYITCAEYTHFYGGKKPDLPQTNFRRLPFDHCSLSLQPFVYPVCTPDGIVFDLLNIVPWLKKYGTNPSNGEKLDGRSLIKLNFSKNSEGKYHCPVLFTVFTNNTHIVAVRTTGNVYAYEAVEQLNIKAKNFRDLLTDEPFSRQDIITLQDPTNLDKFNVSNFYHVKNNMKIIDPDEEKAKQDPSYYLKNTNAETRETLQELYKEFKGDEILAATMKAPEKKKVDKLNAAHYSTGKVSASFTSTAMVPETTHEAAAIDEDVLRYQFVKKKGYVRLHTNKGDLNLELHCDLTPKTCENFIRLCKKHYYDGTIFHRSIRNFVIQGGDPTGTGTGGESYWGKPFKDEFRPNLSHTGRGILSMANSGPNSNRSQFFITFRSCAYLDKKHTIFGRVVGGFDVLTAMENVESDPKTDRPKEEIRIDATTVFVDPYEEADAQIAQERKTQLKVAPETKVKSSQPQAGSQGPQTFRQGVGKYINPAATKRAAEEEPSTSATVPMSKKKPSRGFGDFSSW
Target,log2 fold change (saracatinib),log2 fold change (sotrastaurin),log2 fold change (alvocidib),log2 fold change (Tubastatin A),log2 fold change [1],log2 fold change (defactinib),log2 fold change (rucaparib),log2 fold change [2],log2 fold change (encorafenib),log2 fold change [3],log2 fold change [4],log2 fold change (filanesib),log2 fold change (zotarolimus),log2 fold change (idasanutlin),log2 fold change (alisertib),log2 fold change [5],log2 fold change (gefitinib),log2 fold change [6],log2 fold change (lapatinib),log2 fold change (pictilisib)
PELP1 (UniProt Q8IZL8),-0.002,-0.007,-0.066,-0.021,-0.027,-0.082,-0.054,-0.069,-0.012,0.004,-0.096,-0.022,0.012,0.012,-0.045,-0.033,-0.002,0.042,0.031,-0.074
PPID (UniProt Q08752),-0.137,-0.178,-0.069,0.051,0.044,-0.101,0.135,0.042,0.142,-0.052,0.041,0,0.056,-0.055,-0.009,0.093,0.112,-0.091,-0.041,0.039
PSMC4 (UniProt P43686),-0.041,-0.011,0.047,-0.026,-0.032,0.074,0.039,0.037,0.019,0.005,-0.052,0.066,0.008,0.017,-0.049,-0.007,-0.052,-0.022,0.033,-0.099
PFDN1 (UniProt O60925),-0.074,-0.014,-0.035,0.022,-0.001,-0.066,-0.095,0.093,0.008,-0.078,-0.048,-0.007,0.091,-0.024,-0.042,-0.125,-0.002,0.026,-0.047,0.014
PSMD6 (UniProt Q15008),-0.044,-0.035,0.056,0.025,0.013,0.046,0.051,0.062,0.056,-0.021,-0.02,0.042,0.017,-0.013,-0.091,-0.062,-0.021,-0.045,0.102,-0.036
PEF1 (UniProt Q9UBV8),0,0.053,-0.006,-0.004,0.049,-0.01,-0.019,-0.014,-0.025,-0.003,-0.009,-0.038,0.041,-0.009,-0.008,-0.089,-0.011,0.058,0.032,-0.076
PIR (UniProt O00625),0.025,-0.01,-0.068,-0.284 (active),-0.002,-0.09,0.045,0,-0.045,0.012,-0.338 (active),0.015,0.011,0.033,-0.038,0.085,0.061,0.011,0.018,0.077
POLR2I (UniProt P36954),0.134,0.033,0.371,-0.266,0.009,0.141,0.162,0.02,0.015,0.023,-0.012,0.041,-0.017,0.029,0.061,0.076,-0.003,0.062,-0.006,-0.041
PELO (UniProt Q9BRX2),-0.079,-0.218,-0.066,0.121,-0.122,-0.058,0.299,0.148,0.137,0.061,0.001,0.128,0.158,-0.024,0.489,0.053,0.009,0.001,-0.06,-0.111
PIP4P1 isoform 2 (UniProt Q86T03),0.014,-0.108,0.066,-0.005,0,0.039,-0.026,-0.059,-0.027,0.015,0.089,-0.32 (active),0.004,0.002,0.032,-0.072,-0.018,-0.058,0.06,-0.061
PISD (UniProt Q9UG56),-0.095,0.061,0,0.019,0.026,-0.054,0.06,0.252 (active),0.063,0.028,-0.018,-0.012,0.015,-0.074,-0.024,0.148,0.008,0.012,-0.009,0.036
PPIL2 (UniProt Q13356),-0.02,-0.096,-0.093,0.069,-0.023,-0.194,0.073,0.067,0.047,-0.065,0.035,0.012,0.05,-0.032,0.01,0.131,0.076,-0.023,-0.02,0.028
PRKACA (UniProt P17612),0.002,-0.117,-0.012,0.054,-0.104,-0.015,0.061,0.077,0.01,0.072,0.05,-0.076,-0.034,0.006,-0.078,0.088,-0.004,0.028,0.025,0.068
PPP2R5C isoform 4 (UniProt Q13362),-0.04,0.009,-0.063,0.012,-0.068,-0.083,-0.003,-0.032,0.06,-0.025,0.125,-0.018,-0.019,0.017,0.031,0.155,-0.004,0.002,0.053,0.021
RAB11FIP1 (UniProt Q6WKZ4),0.021,-0.094,-0.028,0.005,0.045,-0.16,-0.012,-0.043,0.052,-0.019,-0.024,0.004,0,-0.015,0.368,-0.03,-0.009,0.007,0.01,-0.107

# Source: the supplement of paper PMC10849652
